Laboratory results: PubChem BioAssay (Tox21)
Records with an inconclusive call do not appear. Where a call stands in place of a potency, no number is given. Active and inactive are the calls of the source. Unless noted, calls follow the shape of the dose curve; as a rule, active = well fitted curve in the direction sought with a large enough effect in the repeat runs; inconclusive = weak or mixed curves; inactive = no such curve, though single readings can be large; an effect the other way counts as inactive or inconclusive.

Tests used:
[1] = qHTS assay to identify small molecule that activate the aryl hydrocarbon receptor (AhR) signaling pathway - cell viability counter screen (AID 743086);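 also: HepG2 liver cells carrying the AhR DRE luciferase reporter; series mostly up to about 70 µM; nearly all actives have a fitted effect of over 45% in size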
Procedure, shortened: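 Cytotoxicity counter screen: CellTiter-Fluor signal (30 min, 37 C) in 4000 HepG2 cells/well carrying the DRE-luciferase reporter, following 24 h compound exposure at 37 C.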

[2] = qHTS assay to identify small molecule antagonists of the peroxisome proliferator-activated receptor gamma (PPARg) signaling pathway - cell viability counter screen (AID 743194); also: nearly all actives have a fitted effect of over 55% in size; also: potency is read from the fitted curve at half-maximal effect
Procedure, shortened: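 Viability was measured as CellTiter-Glo luminescence in GeneBLAzer PPARg UAS-bla HEK293H cells. These cells had been exposed 17 h at 37 C to compounds together with rosiglitazone at 50 nM final, with the beta-lactamase readout taken in the same wells.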

[3] = qHTS assay for small molecule agonists of the antioxidant response element (ARE) signaling pathway (AID 743202; active = well fitted activation curve with a large enough effect in the signal ratio in the repeat runs, not every such curve was filed as active; the % refers to the signal ratio; also: potency is read from the fitted curve at half-maximal effect)
Procedure, shortened: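 Quantitative high-throughput format in HepG2 cells bearing an integrated ARE-beta-lactamase reporter. Compound exposure lasted 16 h at 37 C, and fluorescence was read 2 h after adding LiveBLAzer B/G substrate at room temperature.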

[4] = qHTS assay for small molecule agonists of the antioxidant response element (ARE) signaling pathway - cell viability counter screen (AID 743203; calls by dose curve; also: nearly all actives have a fitted effect of over 55% in size; also: potency is read from the fitted curve at half-maximal effect)
Procedure, shortened: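 Cells (ARE-bla HepG2, 2,000/well) receive DMSO-dissolved compounds after a 5 hrs rest. Plates incubate 16 hrs at 37C/5% CO2. CellTiter-Glo luminescence is then recorded after 30 min at room temperature.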

[5] = qHTS assay for small molecule activators of the heat shock response signaling pathway - cell viability counter screen (AID 743209); also: nearly all actives have a fitted effect of over 50% in size; also: potency is read from the fitted curve at half-maximal effect
Procedure, shortened: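 Quantitative HTS format, Tox21 10K library. HeLa cells carrying an HSE-driven beta-lactamase reporter were treated 5 h at 37 C, then assessed for viability by CellTiter-Glo luminescence.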

[6] = target: Peroxisome proliferator-activated receptor delta (Homo sapiens) (UniProt Q03181); experiment: qHTS assay to identify small molecule agonists of the peroxisome proliferator-activated receptor delta (PPARd) signaling pathway (AID 743212; calls by dose curve)
Peroxisome proliferator-activated receptor delta (Homo sapiens), sequence (Q03181 whole entry, looked up): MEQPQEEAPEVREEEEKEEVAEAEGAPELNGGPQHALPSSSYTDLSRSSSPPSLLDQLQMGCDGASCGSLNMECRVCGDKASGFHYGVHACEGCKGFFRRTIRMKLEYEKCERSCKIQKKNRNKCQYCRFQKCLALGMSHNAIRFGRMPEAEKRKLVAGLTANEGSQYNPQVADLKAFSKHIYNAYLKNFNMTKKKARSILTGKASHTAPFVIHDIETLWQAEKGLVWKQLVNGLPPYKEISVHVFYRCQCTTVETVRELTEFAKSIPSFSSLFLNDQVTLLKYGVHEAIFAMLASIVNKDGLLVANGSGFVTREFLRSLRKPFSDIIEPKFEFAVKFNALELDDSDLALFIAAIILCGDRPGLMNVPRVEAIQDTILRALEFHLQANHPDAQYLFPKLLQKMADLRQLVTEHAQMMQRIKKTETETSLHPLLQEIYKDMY
Procedure, shortened: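 HEK293H PPARd-bla cells; 5 h preincubation 37 C/5% CO2; compound (DMSO) 37 C; LiveBLAzer B/G FRET substrate 2 h RT; fluorescence intensity.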

[7] = target: Peroxisome proliferator-activated receptor delta (Homo sapiens) (UniProt Q03181); experiment: qHTS assay to identify small molecule antagonists of the peroxisome proliferator-activated receptor delta (PPARd) signaling pathway (AID 743215; active = well fitted inhibition curve with a large enough effect in the signal ratio in the repeat runs, not every such curve was filed as active; the % refers to the signal ratio;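 also: cells stimulated with agonist L165041 at 300 nM final during compound exposure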; also: potency is read from the fitted curve at half-maximal effect)
Procedure, shortened: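 Antagonist-mode beta-lactamase reporter screen: HEK293H cells with UAS-bla under PPARd control, stimulated by 300 nM L165041 (final) alongside test compound for 17 h at 37 C, then FRET fluorescence after 2 h substrate incubation.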

[8] = target: Bile acid receptor (Homo sapiens) (UniProt Q96RI1); experiment: qHTS assay to identify small molecule antagonists of the farnesoid-X-receptor (FXR) signaling pathway (AID 743217; active = well fitted inhibition curve with a large enough effect in the signal ratio in the repeat runs, not every such curve was filed as active; the % refers to the signal ratio; also: potency is read from the fitted curve at half-maximal effect)
Bile acid receptor (Homo sapiens), sequence (Q96RI1 whole entry, looked up): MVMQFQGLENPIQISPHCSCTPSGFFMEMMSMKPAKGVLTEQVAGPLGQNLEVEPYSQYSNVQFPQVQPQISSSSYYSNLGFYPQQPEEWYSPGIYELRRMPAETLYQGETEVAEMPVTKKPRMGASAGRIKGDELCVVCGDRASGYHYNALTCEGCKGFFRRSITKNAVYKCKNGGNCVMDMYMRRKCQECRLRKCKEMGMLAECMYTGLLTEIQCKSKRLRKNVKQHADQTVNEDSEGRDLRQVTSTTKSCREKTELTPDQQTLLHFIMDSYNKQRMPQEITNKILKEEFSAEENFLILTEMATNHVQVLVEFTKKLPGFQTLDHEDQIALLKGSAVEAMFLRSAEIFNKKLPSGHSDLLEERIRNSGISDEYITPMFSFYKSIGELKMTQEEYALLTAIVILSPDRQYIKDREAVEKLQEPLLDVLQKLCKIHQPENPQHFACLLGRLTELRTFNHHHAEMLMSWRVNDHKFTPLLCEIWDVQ
Procedure, shortened: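 Beta-lactamase reporter under UAS control in HEK 293T cells; compound exposure 16 h at 37 °C in the presence of chenodeoxycholic acid (50 uM final); signal from B/G FRET substrate after 2 h at room temperature.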

[9] = qHTS assay to identify small molecule agonists of the farnesoid-X-receptor (FXR) signaling pathway - cell viability counter screen (AID 743218); also: nearly all actives have a fitted effect of over 45% in size; also: potency is read from the fitted curve at half-maximal effect
Procedure, shortened: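 In GeneBLAzer FXR-UAS-bla HEK 293T cells, compounds act for 16 h at 37 C. Cell viability is then scored in the reporter wells by CellTiter-Glo, 30 min at RT, luminescence.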

[10] = qHTS assay to identify small molecule antagonists of the farnesoid-X-receptor (FXR) signaling pathway - cell viability counter screen (AID 743221; active = well fitted cell-killing curve with a large enough effect in the repeat runs, not every such curve was filed as active; also: nearly all actives have a fitted effect of over 50% in size; also: potency is read from the fitted curve at half-maximal effect)
Procedure, shortened: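 Cytotoxicity is taken from ATP luminescence (CellTiter-Glo, 30 min, room temperature) in FXR-bla HEK 293T cells previously incubated 16 h at 37 C with compound and chenodeoxycholic acid at 50 uM final.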

[11] = target: Vitamin D3 receptor (Homo sapiens) (UniProt P11473); experiment: qHTS assay to identify small molecule agonists of the vitamin D receptor (VDR) signaling pathway (AID 743222; calls by dose curve)
Vitamin D3 receptor (Homo sapiens), sequence (P11473 whole entry, looked up): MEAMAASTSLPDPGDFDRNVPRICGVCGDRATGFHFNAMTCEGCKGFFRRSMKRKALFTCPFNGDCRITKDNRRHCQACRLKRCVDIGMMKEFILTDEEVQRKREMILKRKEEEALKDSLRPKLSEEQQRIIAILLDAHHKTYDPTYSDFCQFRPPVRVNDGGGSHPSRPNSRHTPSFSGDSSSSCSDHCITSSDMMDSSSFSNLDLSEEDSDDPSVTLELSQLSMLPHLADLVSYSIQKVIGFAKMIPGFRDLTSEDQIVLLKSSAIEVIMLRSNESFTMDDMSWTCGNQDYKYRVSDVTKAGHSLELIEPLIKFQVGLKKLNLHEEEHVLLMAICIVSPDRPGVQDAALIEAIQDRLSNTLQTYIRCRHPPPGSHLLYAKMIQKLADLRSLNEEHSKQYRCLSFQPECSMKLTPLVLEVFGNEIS
Procedure, shortened: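 Agonist activity measured in VDR-bla reporter cells. Exposure 16 h, 37C, 5% CO2; detection by B/G FRET substrate, 2 h RT.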

[12] = target: Vitamin D3 receptor (Homo sapiens) (UniProt P11473); experiment: qHTS assay to identify small molecule antagonists of the vitamin D receptor (VDR) signaling pathway (AID 743223; active = well fitted inhibition curve with a large enough effect in the signal ratio in the repeat runs, not every such curve was filed as active; the % refers to the signal ratio)
Procedure, shortened: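 Quantitative HTS in VDR-bla reporter cells stimulated with 1alpha,25-dihydroxyvitamin D3, 3 nM final. Compound exposure 16 h, 37C, 5% CO2. Read-out: beta-lactamase FRET substrate fluorescence, 2 h RT.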

[13] = qHTS assay for small molecule activators of the heat shock response signaling pathway (AID 743210; active = well fitted activation curve with a large enough effect in the signal ratio in the repeat runs, with a control signal flat, not every such curve was filed as active; the % refers to the signal ratio;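 also: HeLa cells with beta-lactamase reporter driven by heat shock elements; series mostly up to about 63 µM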)
Procedure, shortened: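 HeLa HSE-bla cells, overnight plating; cpd in DMSO 5 h, 37 C; LiveBLAzer B/G FRET substrate 2.5 h RT; fluorescence intensity read.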

[14] = qHTS assay to identify small molecule agonists of the peroxisome proliferator-activated receptor delta (PPARd) signaling pathway - cell viability counter screen (AID 743211); also: nearly all actives have a fitted effect of over 55% in size; also: potency is read from the fitted curve at half-maximal effect
Procedure, shortened: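 Tox21 library compounds, delivered in DMSO, were incubated 17 h with PPARd-bla HEK293H cells; cytotoxicity was taken from CellTiter-Glo luminescence read 30 min after reagent addition.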

[15] = qHTS assay to identify small molecule agonists of the vitamin D receptor (VDR) signaling pathway - cell viability counter screen (AID 743224); also: nearly all actives have a fitted effect of over 50% in size; also: potency is read from the fitted curve at half-maximal effect
Procedure, shortened: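 VDR-bla cell line, quantitative HTS format; 16 h compound incubation (37C, 5% CO2); ATP-based CellTiter-Glo luminescence measured in the reporter assay wells.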

[16] = qHTS assay to identify small molecule antagonists of the peroxisome proliferator-activated receptor delta (PPARd) signaling pathway - cell viability counter screen (AID 743213); also: nearly all actives have a fitted effect of over 50% in size; also: potency is read from the fitted curve at half-maximal effect
Procedure, shortened: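 HEK293H cells with the PPARd UAS-bla reporter, co-treated 17 h at 37 C with compounds and L165041 (300 nM final), were lysed with CellTiter-Glo. Luminescence indicated viable cell content.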

[17] = target: Peroxisome proliferator-activated receptor gamma (Homo sapiens) (UniProt P37231); experiment: qHTS assay to identify small molecule agonists of the peroxisome proliferator-activated receptor gamma (PPARg) signaling pathway (AID 743094; active = well fitted activation curve with a large enough effect in the signal ratio in the repeat runs, not every such curve was filed as active; the % refers to the signal ratio)
Peroxisome proliferator-activated receptor gamma (Homo sapiens), sequence (P37231 whole entry, looked up): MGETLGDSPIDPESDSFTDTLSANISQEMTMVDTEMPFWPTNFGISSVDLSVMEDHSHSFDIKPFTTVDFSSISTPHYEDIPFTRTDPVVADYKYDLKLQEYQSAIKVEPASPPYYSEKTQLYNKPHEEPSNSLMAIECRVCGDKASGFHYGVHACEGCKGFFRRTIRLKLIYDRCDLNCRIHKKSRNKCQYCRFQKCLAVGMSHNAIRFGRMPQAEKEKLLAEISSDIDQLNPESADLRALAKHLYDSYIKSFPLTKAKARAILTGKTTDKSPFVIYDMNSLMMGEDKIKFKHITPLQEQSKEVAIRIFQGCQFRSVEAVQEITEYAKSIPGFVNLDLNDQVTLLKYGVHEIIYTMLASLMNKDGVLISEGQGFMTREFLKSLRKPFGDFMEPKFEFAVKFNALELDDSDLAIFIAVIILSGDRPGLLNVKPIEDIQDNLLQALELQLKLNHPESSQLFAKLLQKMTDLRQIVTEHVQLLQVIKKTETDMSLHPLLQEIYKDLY
Procedure, shortened: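 Stably transfected HEK293H cells (GeneBLAzer PPARg UAS-bla) were incubated with test substances for 17 h at 37C after a 5 h pre-incubation; beta-lactamase activity was then detected by FRET substrate fluorescence.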

[18] = target: Peroxisome proliferator-activated receptor gamma (Homo sapiens) (UniProt P37231); experiment: qHTS assay to identify small molecule antagonists of the peroxisome proliferator-activated receptor gamma (PPARg) signaling pathway (AID 743191; calls by dose curve; also: series mostly up to about 63 µM; nearly all actives have a fitted effect of over 30% in size)
Procedure, shortened: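 Beta-lactamase reporter under UAS control in HEK293H PPARg-bla cells; compound treatment 17 h at 37C. Read-out: fluorescence intensity after 1 h room-temperature incubation with LiveBLAzer B/G FRET substrate.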

[19] = target: Bile acid receptor (Homo sapiens) (UniProt Q96RI1); experiment: qHTS assay to identify small molecule agonists of the farnesoid-X-receptor (FXR) signaling pathway (AID 743220; active = well fitted activation curve with a large enough effect in the signal ratio in the repeat runs, not every such curve was filed as active; the % refers to the signal ratio)
Procedure, shortened: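 Beta-lactamase reporter under UAS control in GeneBLAzer FXR HEK 293T cells (5000/well) measured with LiveBLAzer FRET substrate after 2 h at room temperature. Compound exposure lasted 16 h at 37C.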

Row | Compound | Potency [1] | Potency [2] | Potency [3] | Potency [4] | Potency [5] | Potency [6] | Potency [7] | Potency [8] | Potency [9] | Potency [10] | Potency [11] | Potency [12] | Potency [13] | Potency [14] | Potency [15] | Potency [16] | Potency [17] | Potency [18] | Potency [19]
1 | Sc1nc2ccccc2s1 | inactive | inactive | inactive | inactive | inactive | inactive | 38.9 µM (active) | inactive | inactive | inactive | inactive | inactive | – | – | – | – | – | – | –
2 | Cc1cc(-n2nc3ccc(Cl)cc3n2)c(O)c(C(C)(C)C)c1 | inactive | inactive | inactive | inactive | inactive | inactive | inactive | inactive | inactive | inactive | inactive | inactive | inactive | inactive | inactive | – | – | – | –
3 | CCC(=O)C(=O)CC | inactive | – | – | – | inactive | inactive | inactive | – | inactive | inactive | inactive | inactive | inactive | inactive | inactive | inactive | – | – | –
4 | Oc1cc(Cl)cc(Cl)c1Cl | – | inactive | 62.6 µM (active) | inactive | inactive | inactive | – | – | inactive | inactive | – | inactive | inactive | inactive | – | inactive | inactive | – | –
5 | Cc1cccc(C)c1NC(=O)c1ccc(N)cc1 | – | inactive | inactive | inactive | inactive | inactive | – | – | inactive | inactive | inactive | inactive | inactive | inactive | – | – | – | inactive | –
6 | C=CC(C)(CCC=C(C)C)OC=O (stereo not given) | – | – | – | inactive | inactive | inactive | – | – | inactive | inactive | – | inactive | inactive | inactive | inactive | – | inactive | inactive | –
7 | COc1ccc2cc1Oc1ccc(cc1)C[C@H]1c3c(cc4c(c3Oc3cc5c(cc3OC)CCN(C)[C@@H]5C2)OCO4)CCN1C | – | – | – | 29.8 µM (active) | inactive | – | – | – | 18.8 µM (active) | 29.8 µM (active) | inactive | – | inactive | 29.8 µM (active) | – | 13.3 µM (active) | inactive | – | inactive
8 | CCCCC(CC)CN1CN(CC(CC)CCCC)CC(C)(N)C1 (stereo not given) | – | 29.8 µM (active) | – | 18.8 µM (active) | inactive | – | – | inactive | inactive | inactive | – | inactive | – | inactive | 29.8 µM (active) | – | inactive | – | inactive
9 | Cc1c(C)c2c(c(C)c1O)CC[C@@](C)(CCC[C@H](C)CCC[C@H](C)CCCC(C)C)O2 | – | – | – | inactive | inactive | inactive | inactive | – | inactive | inactive | inactive | inactive | – | inactive | – | inactive | inactive | – | –
10 | O=C(O)Cc1ccc2c(c1)C(=O)c1ccccc1CO2 | – | inactive | – | inactive | inactive | inactive | inactive | – | inactive | inactive | – | inactive | – | inactive | inactive | – | – | – | –
11 | C[Si](Cl)(c1ccccc1)c1ccccc1 | – | inactive | – | inactive | inactive | inactive | inactive | inactive | inactive | inactive | – | inactive | inactive | inactive | inactive | inactive | inactive | – | inactive
12 | Cc1nc(-c2ccc(Cl)cc2)oc1COC(C)(C)C(=O)O | inactive | – | inactive | – | – | – | – | inactive | inactive | inactive | inactive | inactive | inactive | inactive | inactive | inactive | – | – | inactive
13 | CN(C)CCN1CCN(c2cccc(Cl)c2)C1=O | – | inactive | inactive | inactive | inactive | inactive | inactive | – | inactive | inactive | – | inactive | inactive | inactive | inactive | – | – | – | –
14 | Cc1ccc(C)cc1 | – | inactive | inactive | – | inactive | inactive | – | inactive | inactive | – | – | – | inactive | inactive | inactive | – | – | – | inactive
15 | Cc1cc(C(C#N)c2ccc(Cl)cc2)c(Cl)cc1NC(=O)c1cc(I)cc(I)c1O (stereo not given) | inactive | – | – | 33.5 µM (active) | – | – | – | – | – | 29.8 µM (active) | – | – | – | 29.8 µM (active) | inactive | – | – | – | –
16 | COc1cc2nc(N3CCN(C(=O)c4ccco4)CC3)nc(N)c2cc1OC | – | inactive | – | inactive | inactive | inactive | inactive | inactive | inactive | inactive | – | – | inactive | inactive | – | – | inactive | inactive | –
17 | CNC(=O)c1ccccc1Sc1ccc2c(/C=C/c3ccccn3)n[nH]c2c1 | inactive | – | – | inactive | inactive | – | – | – | – | – | – | – | inactive | – | 29.8 µM (active) | 18.8 µM (active) | – | – | –
18 | [Cl][Pt-2]([Cl])([Cl])[Cl] | – | inactive | 48.8 µM (active) | inactive | inactive | inactive | – | inactive | inactive | inactive | inactive | inactive | inactive | inactive | – | inactive | – | inactive | inactive
19 | Fc1ccc(C(c2ccc(F)cc2)N2CCNCC2)cc1 | – | – | – | 16.8 µM (active) | 15 µM (active) | – | – | 29.8 µM (active) | 11.9 µM (active) | 26.6 µM (active) | inactive | – | – | 7.5 µM (active) | 26.6 µM (active) | – | – | – | inactive
20 | COc1ccc2c(c1)c(CC(=O)OC/C=C(\C)CC/C=C(\C)CCC=C(C)C)c(C)n2C(=O)c1ccc(Cl)cc1 | – | inactive | – | inactive | – | – | – | – | inactive | inactive | – | inactive | – | inactive | inactive | – | – | – | inactive
